Compounds with a hit are over-represented: about 4.9% of the library has one in this group of screens.
Mdm2-MdmX inh – inhibitors of human Mdm2-MdmX association, primary screen, cell-based, luminescence, split luciferase, SaOS-2, uHTS | Protein Mdm4 (Homo sapiens) + E3 ubiquitin-protein ligase Mdm2 (Homo sapiens), … | SaOS-2 split-luciferase Mdm2/MdmX complementation | inhibition, % at 8 µM | hit rate 3% among 330,000 | AID 485346, 2010;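 active = inhibition of at least 50% at 8 µM in the primary screen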
CSC inhib – cancer stem cell viability inhibitors, primary screen, luminescence. cancer stem cell-like cells viability. hit rate 1.1% among 300,000. inhibition, % at 7.5 µM; in the data active = inhibition above about 75%; tested in HMLE shEcad cells
Calb FLC – C. albicans growth inhibition with fluconazole, primary screen, CaCi-2 strain, Alamar Blue fluorescence; C. albicans CaCi-2 (fluconazole-resistant clinical isolate) + fluconazole, 48 h; growth inhibition, % (concentration not given with the values); hit rate 0.57% among 300,000; AID 1979, 2009;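 active = growth inhibition above about 58% in most replicates, limit read from the data, passing the limit was not always enough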;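 note: all wells also contain fluconazole at 8 µg/ml as a sub-toxic cotreatment; 0% = median of DMSO wells and 100% = median of geldanamycin control wells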
Beta apoptosis – inhibitors of cytokine-induced beta cell apoptosis, primary screen, luminescence | INS-1E cytokine-induced death, ATP luminescence, 48 h; percent of positive-control rescue, neutral wells zero | protection from apoptosis, % (concentration not given with the values) | hit rate 0.8% among 300,000;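 active = Every replicate reaches about 75%, or at least half do and their mean reaches it too, limit read from the data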;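 note: 0% = cytokine-treated negative control wells and 100% = positive control rescue; higher means more ATP so stronger rescue from cytokine killing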
PP1 inh – PP1-alpha phosphatase inhibitors, primary screen, counter-screen for PP5 inhibitor project, biochemical, fluorescence, OMFP substrate, single point; inhibition, % at 6.7 µM; purified PP1alpha; hit rate 0.9% among 320,000; Serine/threonine-protein phosphatase PP1-alpha catalytic subunit (Homo sapiens), P62136;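 active = inhibition above the mean inhibition of all tested compounds plus 3 SD, computed separately for each screening campaign, cut at about 15% in these data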
PP5 inh – PP5 phosphatase inhibitors, primary screen, biochemical, fluorescence. purified PP5c, OMFP substrate fluorescence. inhibition, % at 6.7 µM. hit rate 0.18% among 320,000;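 active = inhibition above the campaign's mean inhibition across all tested compounds plus 3 SD, cut at about 9.5% in these data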;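 note: 0% = DMSO only and 100% = 100 µM cantharidin control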
PP1 inh confirm – PP1 phosphatase inhibitors, confirmation, biochemical, fluorescence, OMFP substrate, triplicate. shares compounds with PP1 inh. purified PP1alpha. inhibition, % at 6.7 µM. hit rate 52% among 1,900. AID 2358, 2010;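 active = mean PP1 inhibition above a set limit taken from the earlier primary screen, cut at about 15% in these data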
PP5 inh counter – PP5 phosphatase inhibition by PP1 hits, confirmation, counter-screen for PP1 inhibitor project, biochemical, fluorescence, triplicate; shares compounds with PP1 inh; purified PP5c, OMFP fluorescence; inhibition, % at 6.7 µM; hit rate 4% among 1,900;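 active = mean PP5 inhibition over triplicate wells above about 9.5% taken from the earlier PP1 screen, limit read from the data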
Active calls of the source: *; · = not tested or not shown.

SMILES	Mdm2-MdmX inh	CSC inhib	Calb FLC	Beta apoptosis	PP1 inh	PP5 inh	PP1 inh confirm	PP5 inh counter
O=C(NCc1ccccc1)c1ccc(Cl)cc1	5	-9	-4	-1	-2	-2	·	·
Cc1cnc(NC(=O)CSc2nnc3ncccn23)s1	9	12	-6	-2	22*	4	-4	-6
CCC(=O)NNc1nc2c(C)cccc2s1	19	-11	6	-6	-3	-2	·	·
CN(C)CCOc1ccc(/C(=C(/CCCl)c2ccccc2)c2ccccc2)cc1	3	·	·	·	21*	5	-9	-1
Nc1ccc(Cl)c(S(=O)(=O)Nc2ccc(Cl)cc2)c1	-8	-5	8	0	0	-1	·	·
Cc1cccc(N2CCN(C(=O)c3ccc4c(c3)NC(=O)C(CSCc3cccc(F)c3)N4)CC2)c1C (configuration not stated)	-16	1	7	-7	23*	2	29*	-2
O=C(Nc1ccc(N2CCCC2)cc1)c1ccc(Br)cc1	-43	-7	-17	8	24*	1	-9	1
O=C(NCC1OCCCN1S(=O)(=O)c1cc(F)ccc1F)C(=O)NC1CCCC1 (configuration not stated)	9	-4	5	2	-1	1	·	·
O=C(CCN1C(=O)/C(=C/c2ccc(Cl)cc2)SC1=S)Nc1cccnc1	9	-6	-1	3	-2	3	·	·
CC(C)N(CCCNC(=O)c1nn(C)c2c1CS(=O)(=O)c1ccccc1-2)Cc1ccccc1	21	-13	-2	-1	-4	-1	·	·
CN(Cc1ccccn1)C(=O)C1CCC(=O)N(Cc2cccc(F)c2)C1 (configuration not stated)	33	-10	0	-1	24*	0	-2	-3
CCn1cc(C(=O)O)c(=O)c2cc(F)c(N3CCN(S(=O)(=O)c4ccc(Br)cc4)CC3)cc21	-3	0	0	1	19*	0	41*	-1
Cn1c(O)c(/C=N/NC(=O)c2cc3ccccc3cc2O)c2ccccc21	24	·	83*	69	22*	3	16*	-3
Cc1ccc(/C(N)=N/OC(=O)c2ccco2)cc1	-95	-5	31	6	1	4	·	·
CCn1c(Oc2ccccc2)nc2c1c(=O)n(C)c(=O)n2C	46	-19	4	-8	0	0	·	·
Nc1[nH]n2c(=O)c3c(nc2c1N=Nc1ccccc1)CCCC3	47	·	-3	28	20*	4	21*	5
CC[C@]1(C(=O)OC)[C@H]2C(=O)N(Cc3ccccc3)C(=O)[C@H]2[C@H]2CN=C(SCc3ccc(C(=O)OC)cc3)N21	36	·	·	·	·	·	·	·
C#CCOCCOCCOCCNc1nc(N2CCN(C(=O)CCCCCCCCCCNC(=O)[C@@H](CCSC)n3cc(CCO)nn3)CC2)nc(N2CCN(C(=O)CCCCCCCCCCNC(=O)[C@H](CCSC)n3cc(CCO)nn3)CC2)n1	26	-9	·	15	23*	3	4	2
O=C(c1ccccc1Cl)N1CCSCC1	5	13	1	1	-1	-1	·	·
CCS(=O)(=O)N1CCN(Cc2c[nH]c3ccccc23)CC1	13	-3	-7	-6	-1	0	·	·
O=C(COC(=O)c1cccc(S(=O)(=O)N2CCOCC2)c1)NCCc1ccccc1	19	-2	-4	0	5	0	·	·
C#CCOCCOCCOCCNc1nc(N2CCN(C(=O)CCCCCCCCCCNC(=O)[C@H]([C@@H](C)CC)n3cc(CCCCN=C(N)N)nn3)CC2)nc(N2CCN(C(=O)CCCCCCCCCCNC(=O)[C@H](CO)n3cc(CCCCCN)nn3)CC2)n1	4	18	·	108*	73*	12*	45*	2
Cc1ccc(C(C)C)c(OCc2ccc(C(=O)N/N=C/c3ccc(O)cc3O)cc2)c1	·	101*	1	116*	26*	2	34*	-2
COc1ccc2cc(C(=O)NCc3ccco3)c(=Nc3ccc(C(=O)O)cc3)oc2c1	6	1	-2	·	1	1	·	·
COc1cccc(-n2c(SCC(=O)Nc3ccc4c(c3)CCC4)nc3ccccc3c2=O)c1	·	1	-12	-7	19*	1	4	1
SMILES	Mdm2-MdmX inh	CSC inhib	Calb FLC	Beta apoptosis	PP1 inh	PP5 inh	PP1 inh confirm	PP5 inh counter
COc1ccc(/C(C)=N\NC(=O)CSc2nnc(C)s2)cc1	15	-13	-4	-2	19*	-1	-3	-2
NC(=O)CC(NC(=O)Cc1ccc(Cl)cc1)c1ccc(N2CCC(Cc3ccccc3)CC2)c([N+](=O)[O-])c1 (configuration not stated)	8	6	-12	15	22*	0	3	0
COc1ccccc1NC(=O)CC(c1ccc(OC(C)C)cc1)c1ccccc1OC (configuration not stated)	10	28	3	4	0	5	·	·
CN1CCC(N(CCc2ccccc2)C(=O)CCC(=O)O)CC1	-9	-18	7	-10	-3	-1	·	·
CCCS(=O)(=O)c1c(S(=O)(=O)CCC)c2ccc(C(N)=O)cn2c1C(=O)c1ccc(OC)cc1	7	4	23	1	-7	-1	·	·
O=S1(=O)c2ccccc2N=NN1Cc1ccc(Cl)c(Cl)c1	-7	-6	-6	-10	-3	-1	·	·
CCN1CCN(Cc2ccc(NC(=O)c3ccc(C)c(NC(=O)C4=NN(c5ccccc5)C(=O)C4)c3)cc2C(F)(F)F)CC1	18	-16	0	-5	18*	3	1	-2
Cc1csc(SCC(=O)Nc2nc3ccccc3s2)n1	5	1	-17	4	-3	3	·	·
CCn1c(=O)c(C(=O)Nc2ncccc2C)c(O)c2ccccc21	42	·	96*	3	21*	-2	25*	-1
Cc1nn(-c2ccccn2)c2c1C(c1ccccc1Cl)C1=C(N2)c2ccccc2C1=O (configuration not stated)	-2	7	-1	35	4	-1	·	·
O=C(CC1C(=O)NCCN1Cc1cccc(F)c1)NC1CCCCC1 (configuration not stated)	5	-4	-1	-3	-1	-1	·	·
O=C(NNC(=S)NCC1CCCO1)c1cc(Br)ccc1Cl (configuration not stated)	20	-23	8	6	1	1	·	·
O=C(Nc1ccc(Cl)cc1F)c1ccc2c(c1)C(=O)N(Cc1ccncc1)C2=O	19	-6	·	0	·	·	·	·
CCOc1ccc(NC(=NCc2ccc3c(c2)OCO3)SC2CC(=O)N(c3ccc(C(=O)O)cc3)C2=O)cc1 (configuration not stated)	13	-8	13	-5	19*	5	8	6
O=C(CN1C(=O)COc2ccc(Cl)cc21)N1CCc2ccccc21	-10	·	-15	1	18*	1	11	-4
COc1ccc(NC(=O)[C@H](C)NC(=O)C2CCN(S(=O)(=O)c3ccc(OC)cc3)CC2)cc1	22	-9	-2	·	1	2	·	·

Bioassay records (PubChem)
